Measured values from PubChem BioAssay AID624483 (NMMLSC, 2012).
Out of some 360,000 compounds screened, about 11,000 (3.1%) were called active. Not shown: some 2% with an inconclusive outcome. The full list was thinned out, with actives kept by preference. A number with no mark means an inactive call. No stated cut-off is given here; in the data, active means fluorescence intensity above about 16000; inconclusive means no clear call, values can overlap the other calls; inactive means below that.

Assay: compound fluorescence in toxin protease inhibitor counterscreen, primary screen, artefact control for toxin protease inhibitor project, biochemical, multiplex microsphere, HTS (AID 624483)
Details: compound autofluorescence counterscreen, microsphere flow cytometry; stronger effect = higher value

Row | Structure (SMILES) | fluorescence intensity
1 | CCN(Cc1nc2ccccc2c(=O)[nH]1)Cc1cc(=O)oc2cc(C)c(C)cc12 | 22700 (active)
2 | Fc1cccc(Cc2c(-c3cccc(Cl)c3)nc3ccc(Br)cn23)c1 | 19700 (active)
3 | COc1ncnc2c1N=C1CC(C)(C)CC(N)=C1S2 | 10000
4 | CCCNC(=O)C1(C)CCN(C(=O)c2cc(F)ccc2C)C1 (stereo not drawn) | 3600
5 | Cc1cc(N=CC2=C(O)CCCC2=O)no1 | 3160
6 | Cc1cc(Br)cn2c(Cc3cccc(F)c3)c(-c3cccc(Br)c3)nc12 | 5680
7 | O=C(CSc1nnc(Cc2ccccc2)n1-c1ccccc1)N1CCOCC1 | 16700 (active)
8 | Cc1ccc(S(=O)(=O)CCC(=O)OCC(=O)NCCc2ccc(S(N)(=O)=O)cc2)cc1 | 5910
9 | CC(C)OCCCNc1nc2c(c(=O)n(Cc3ccccc3F)c(=O)n2C)n1C | 23400 (active)
10 | CC(C)CCn1cnc2c1c(=O)n(CC(=O)NC(N)=O)c(=O)n2Cc1ccccc1 | 3800
11 | Cc1cc(C)cc(Oc2nc3c(C)cccn3c(=O)c2/C=C(\C#N)C(=O)NC2CCS(=O)(=O)C2)c1 (stereo not drawn) | 2120
12 | CCc1nc2oc3ccccc3c(=O)c2c(=O)n1Cc1ccc(OC)cc1 | 17100 (active)
13 | COc1ccc2oc(N)nc2c1 | 2890
14 | CCCc1nnc(SCC(=O)Nc2ccc(C(=O)OCC)cc2)o1 | 3670
15 | CC(=O)Nc1ccc(C(=O)CSc2nnc(Cc3ccccc3)o2)cc1 | 16300 (active)
16 | O=C(NCC1CCCO1)C(C(=O)c1ccccc1)n1cc(Cl)ccc1=O (stereo not drawn) | 19700 (active)
17 | CS(=O)(=O)N1CCCCC1c1cc(C(=O)NCc2ccccc2)no1 (stereo not drawn) | 2870
18 | O=C(c1ccc2c(c1)OCO2)N1CCN(C(=O)c2ccco2)CC1 | 20500 (active)
19 | C=CCN(CC=C)S(=O)(=O)c1ccc(C(=O)Nc2nc3c(s2)CCc2ccccc2-3)cc1 | 11000
20 | COc1ccc(S(=O)(=O)N2CCCCCC2)cc1NC(=O)Cc1ccc(OC)c(OC)c1 | 3920
21 | Cc1ccc(S(=O)(=O)N2CCN(C(=O)CN3C(=O)NC(C)(c4ccc(Cl)cc4)C3=O)CC2)c(C)c1 (stereo not drawn) | 3900
22 | COc1ccc(C(c2nnnn2C2CCCC2)N2CCN(C/C=C/c3ccccc3)CC2)cc1 (stereo not drawn) | 5910
23 | CCN(c1ccccc1)S(=O)(=O)c1cc(C(=O)NCc2ccccn2)ccc1C | 6330
24 | CCN(CC)c1nc(-c2ccccc2)cc(C(F)(F)F)c1C#N | 2560

Row | Structure (SMILES) | fluorescence intensity
25 | CCN1C(=O)[C@@H]2[C@@H]3CN(S(=O)(=O)c4ccccc4C)[C@@H](c4ccc(Cl)cc4)[C@@H]3C(=O)C[C@@H]2C1=O | 5460
26 | CSc1ncnc2c1ncn2CCCNCC1CCCCC1 | 3580
27 | Cc1nc2nc(SCC(=O)Nc3cccc(F)c3)[nH]c2cc1Br | 5340
28 | COC(=O)c1nc(NC(=O)c2ccccc2)n[nH]1 | 19900 (active)
29 | COc1ccc(/C=N/n2nnnc2N)cc1OC | 4170
30 | N#Cc1c(/N=C/N2CCCC2)oc(-c2ccccc2)c1-c1ccccc1 | 3080
31 | CC1CC(C)CN(CC(=O)Nc2ccc(S(N)(=O)=O)cc2)C1 (stereo not drawn) | 4900
32 | CC1=C(C(=O)N2CCOCC2)CC(CC(=O)NCCCN(C)C)C(=O)N1Cc1ccc(C(C)(C)C)cc1 (stereo not drawn) | 5880
33 | Cc1ccc(S(=O)(=O)N2CCC(=O)N([C@H](COCc3ccccc3)C(C)C)CC2)cc1 | 5310
34 | CCOC(=O)C1=C(C)NC(C)=C(C(=O)OCC)C1C1=COCCO1 | 5040
35 | CCOC(=O)N(C)c1c(CC)nc2c(OCc3ccccc3C(=O)OC)cccn12 | 3540
36 | CC(CC(=O)Nc1ccc(F)cc1F)S(=O)(=O)c1ccc2c(c1)NC(=O)CO2 (stereo not drawn) | 6050
37 | CCCN(CCC)c1nc2c(C)cccn2c(=O)c1/C=C1/SC(=S)N(Cc2ccco2)C1=O | 25600 (active)
38 | COc1ccc(-c2csc(N3CCN(Cc4ccc5c(c4)OCO5)CC3)n2)cc1 | 23000 (active)
39 | CCn1c(SCC(=O)NNC(=O)c2ccc(OC)cc2)nnc1C(C)C | 6340
40 | O=[N+]([O-])c1ccc(C2C3C(c4ccccc4)=NC4(CCCCC4)N32)cc1 (stereo not drawn) | 7680
41 | CC(=O)Nc1ccc(S(=O)(=O)N2CCC(NC(=O)c3ccccc3)CC2)cc1 | 3580
42 | COCCn1c(SCC(=O)c2[nH]c(C)c(C(C)=O)c2C)nc2ccccc2c1=O | 3120
43 | Cc1ccc(OCCCC(=O)Nc2ccc(S(=O)(=O)Nc3cc(C)nc(C)n3)cc2)cc1 | 5510
44 | NC(=O)c1ccc(N2CCOCC2)nc1 | 2600
45 | Cc1c(C(=O)Nc2ccccn2)oc2ccc(Br)cc12 | 5620
46 | CC(C)CN1CCC1(C)C(=O)Nc1ccc(OC(F)F)cc1 (stereo not drawn) | 3880
47 | CC(C)(C)Nc1c(N)c(=O)oc2ccccc12 | 17700 (active)
48 | COc1ccc(C(C#N)N2N=C(C)CC2(C)C)cc1 (stereo not drawn) | 4130

Row | Structure (SMILES) | fluorescence intensity
49 | COc1ccccc1-c1cc2nc(NCc3cccc(Cl)c3)ccn2n1 | 3660
50 | CCN(CC)C(=O)CSC1c2ccccc2C(=O)N1c1ccccc1 (stereo not drawn) | 23100 (active)
51 | COc1cc(F)ccc1-c1cc(C(=O)NCC2CCCCC2)[nH]n1 | 3000
52 | CC(C)NC(=O)NNc1c(Cl)cncc1Cl | 3840
53 | Cc1ccccc1OCc1nnc(SCC(=O)N2c3ccccc3Sc3ccc(Cl)cc32)o1 | 20200 (active)
54 | Clc1ccccc1Nc1nc(NCc2cccs2)nc2ccsc12 | 2970
55 | Cc1ccc(C)c(NS(=O)(=O)c2cc(Br)cnc2N)c1 | 2420
56 | CCCCN(CCCC)CCNC(=O)CN1C(=O)COc2ccc(S(=O)(=O)N3CCOCC3)cc21 | 5470
57 | COc1cccc(CNC(=O)C2CC(=O)N(C3CCCCCCC3)C2)c1 (stereo not drawn) | 5720
58 | O=C(NC(=S)Nc1cccc(-c2ccc(CO)o2)c1)c1cccs1 | 4550
59 | CN1CCN(c2ccc3c(c2)OC[C@H](Cc2ccccc2)NS3(=O)=O)CC1 | 5440
60 | CCOC1=C2[C@H]([C@H]3C(=O)N(c4ccccc4)C(=O)[C@H]3C1)[C@@H](c1ccccc1)N(S(=O)(=O)c1ccc(C)cc1)[C@H]2c1ccccc1 | 5740
61 | CC(=O)c1ccc(N2CCN(S(=O)(=O)c3ccc4c(c3)CC(=O)N4C)CC2)cc1 | 4560
62 | CCN(C(=O)CSc1nnnn1-c1ccccc1OC)C1CCS(=O)(=O)C1 (stereo not drawn) | 5910
63 | CN(C(=O)Cn1nnc(-c2ccc(F)cc2)n1)C1CCS(=O)(=O)C1 (stereo not drawn) | 6480
64 | Cn1c(SCC(=O)C(C)(C)C)nnc1-c1ccccn1 | 9760
65 | Cc1noc(C)c1C(=O)N1CCC1(C)C(=O)NS(=O)(=O)c1ccc(C#N)cc1 (stereo not drawn) | 3990
66 | CCCCn1nc(C(=O)Nc2cccc(C(=O)NC3CC3)c2)c2ccccc2c1=O | 3390
67 | O=C(Nc1ccc(N2CCOCC2)cc1)c1cccc(S(=O)(=O)N2CCOCC2)c1 | 2540
68 | COC(=O)[C@@]1(Cc2ccc(F)cc2)[C@H]2c3cc(C(=O)N(C)C)n(CCc4c[nH]c5ccc(OC)cc45)c3C[C@H]2CN1C(=O)c1ccccc1 | 6230
69 | CN1OC[C@@H]2CN(C(=O)C(C)(C)C)[C@H](c3ccc(-n4ccnc4)cc3)C[C@@H]21 | 4320
70 | COc1cc(/C=N\NC(=O)c2nonc2N)c(OC)cc1Br | 2500
71 | O=C1CCCC2=C1C(c1cccs1)n1nc(SCc3ccccc3)nc1N2 (stereo not drawn) | 23700 (active)
72 | CC(C)CCNC(=O)c1[nH]c(C(F)(F)F)nc1-c1ccccc1 | 5980

Row | Structure (SMILES) | fluorescence intensity
73 | CC(C)(C)OC(=O)N[C@H](C(=O)OC(C)(C)C)c1ccc(Br)cc1 | 3740
74 | CNc1cc(-c2c(OC)cccc2OC)ncn1 | 3890
75 | CCOC(=O)c1cnc(SCC(=O)Nc2ccccc2C(=O)OC)nc1N | 4740
76 | CC(C)(C)C1C/C(=C/c2ccco2)C(=O)/C(=C/c2ccco2)C1 (stereo not drawn) | 3920
77 | NC(=O)COC(=O)c1cc(S(=O)(=O)N2CCN(c3ccccc3)CC2)ccc1Cl | 2210
78 | Nc1ccccc1-c1nc2ccncc2[nH]1 | 3770
79 | COc1ccc(NC(=O)C2(C)Cc3c(-c4cccc(NC(C)=O)c4)ccnc3O2)cc1 (stereo not drawn) | 3560
80 | O=C1NC[C@H](CCCCN2C[C@H](Cc3ccccc3)N(Cc3ccccc3)C(=O)C2=O)N(CCc2ccc(O)cc2)C1=O | 4050
81 | Cc1cccc2sc(N(CCCN(C)C)C(=O)CCS(=O)(=O)c3ccccc3)nc12 | 32000 (active)
82 | COc1ccc(CNC(=O)CN2C(=O)NC3(CCCc4sccc43)C2=O)cc1 (stereo not drawn) | 5880
83 | C[C@@H]1CN([C@@H](C)CO)C(=O)c2cc(Br)cnc2O[C@H]1CN(C)Cc1ccc(-c2ccccc2)cc1 | 2930
84 | O=S(=O)(NCCNS(=O)(=O)c1ccccc1)c1ccccc1 | 22900 (active)
85 | CCOC(=O)C1(C(F)(F)F)N=C(N(C)C)OC(N(C)C)=N1 | 2190
86 | Cc1ccccc1/[N+]([O-])=C/c1ccncc1 | 3600
87 | CCOC(=O)Cn1c(CN(Cc2ccccc2)Cc2ccccc2)nc2c1c(=O)[nH]c(=O)n2C | 11200
88 | O=C(NCc1ccc(F)cc1)C1CCC(CNc2c(N3CCOCC3)c(=O)c2=O)CC1 (stereo not drawn) | 4840
89 | C/C(=N/NC(=O)c1ccncc1)c1ccc2c(c1)OCO2 | 3750
90 | CN1CCN(S(=O)(=O)c2ccc3[nH]cc(C(=O)O)c(=O)c3c2)CC1 | 21500 (active)
91 | COC(=O)[C@]12CCCCC=C1N(Cc1ccco1)C(=O)[C@H](CC(=O)NCC1CCCCC1)C2 | 4680
92 | Cc1ccc(/C=N/NC(=O)c2sccc2OCc2ccc(F)cc2)cc1 | 3080
93 | Cc1c(C(=O)Nc2ccccc2Cl)oc2ccc(S(=O)(=O)N3CCC4(CC3)OCCO4)cc12 | 22400 (active)
